In assay [1] the target is Acetylcholinesterase (Homo sapiens) (UniProt P22303). As to the kind of experiment: Acetylcholinesterase (AChE) small molecule antagonists: colormetric cell-based qHTS assay (AID 1347395; calls by dose curve; note: nearly all actives have a fitted effect of over 30% in size). The gist of the method:
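Cells (SH-SY5Y, 2,000 per well) are seeded and left overnight at 37 C. Compound is added for 30 min, then DTNB and acetylthiocholine for a further 90 min at 37 C before absorbance-based thiocholine detection.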
(qHTS replaces the single test concentration by a dilution series.)

Assay [2] has the same target. The assay can be described thus: Acetylcholinesterase (AChE) small molecule antagonists: enzyme-based qHTS assay (AID 1347397; calls by dose curve; note: nearly all actives have a fitted effect of over 55% in size). The following applies: Potency: AChE enzyme activity inhibition. Put shortly: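 Recombinant human AChE (50 mU/mL) preincubated with compound 30 min at room temperature; acetylthiocholine plus DTNB then added, and thiocholine formation read colorimetrically after 10 min at room temperature. DMSO served as vehicle control.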

Assay [3] shares this target. The assay can be described thus: Acetylcholinesterase (AChE) small molecule antagonists: fluorescence cell-based qHTS assay (AID 1347398; calls by dose curve; note: nearly all actives have a fitted effect of over 50% in size). The following applies: Potency: AChE activity. The gist of the method:
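SH-SY5Y cells (2000/well), attached overnight, incubated with compound 30 min at 37 C. Acetylthiocholine plus Thiolite Green then added for 40 min at room temperature. Thiocholine fluorescence (Ex/Em 490/520 nm) reports cellular AChE activity.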

The target is the same in assay [4]. As to the kind of experiment: Acetylcholinesterase (AChE) small molecule antagonists: enzyme-based qHTS assay with human liver microsomes (AID 1347399; calls by dose curve; note: nearly all actives have a fitted effect of over 60% in size). Particulars: Potency: qHTS inhibition. Put shortly:
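Recombinant human AChE (50 mU/mL in the enzyme mix) and human liver microsomes (0.25 mg/mL final) were preincubated with compound and NADPH (0.25 mg/mL final) for 30 min at 37 C. Acetylthiocholine/DTNB was then added; thiocholine was read colorimetrically after 10 min at room temperature.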

Assay [5] concerns the target Cytochrome P450 2D6 (Homo sapiens) (UniProt P10635). As to the kind of experiment: Cytochrome P450 Family 2 Subfamily D Member 6 (CYP2D6) small molecule antagonists: luciferase reporter qHTS assay (AID 1671196). Note: nearly all actives have a fitted effect of over 50% in size. Note: potency is the fitted concentration of half-maximal effect. The gist of the method:
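Inhibition of CYP2D6 was gauged by loss of luminescence, since light produced tracks the luciferin generated from a proluciferin substrate. A 10 min room-temperature preincubation preceded 1 h NADPH-supported turnover.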
Background: In a reporter assay the amount or activity of a reporter protein is the signal.

The target in assay [6] is Cytochrome P450 2C19 (Homo sapiens) (UniProt P33261). The assay can be described thus: Cytochrome P450 Family 2 Subfamily C Member 19 (CYP2C19) small molecule antagonists: luciferase reporter qHTS assay (AID 1671197). Note: nearly all actives have a fitted effect of over 65% in size. Note: potency is the fitted concentration of half-maximal effect. Put shortly:
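Compounds were tested on CYP2C19 activity via proluciferin conversion to luciferin. The 37C, 1 h reaction followed NADPH addition; detection reagent stopped it.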

In assay [7] the target is Cytochrome P450 2C9 (Homo sapiens) (UniProt P11712). The assay can be described thus: Cytochrome P450 Family 2 Subfamily C Member 9 (CYP2C9) small molecule antagonists: luciferase reporter qHTS assay (AID 1671198). Note: nearly all actives have a fitted effect of over 50% in size. Note: potency is the fitted concentration of half-maximal effect. The gist of the method: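 P450-Glo proluciferin substrate with CYP2C9 enzyme; 10 min RT preincubation, then NADPH regeneration 1 h at 37C; luciferin detection reagent 20 min RT, luminescence in relative luminescence units.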
Cytochrome P450 2C9 (Homo sapiens), sequence (P11712 whole entry, looked up): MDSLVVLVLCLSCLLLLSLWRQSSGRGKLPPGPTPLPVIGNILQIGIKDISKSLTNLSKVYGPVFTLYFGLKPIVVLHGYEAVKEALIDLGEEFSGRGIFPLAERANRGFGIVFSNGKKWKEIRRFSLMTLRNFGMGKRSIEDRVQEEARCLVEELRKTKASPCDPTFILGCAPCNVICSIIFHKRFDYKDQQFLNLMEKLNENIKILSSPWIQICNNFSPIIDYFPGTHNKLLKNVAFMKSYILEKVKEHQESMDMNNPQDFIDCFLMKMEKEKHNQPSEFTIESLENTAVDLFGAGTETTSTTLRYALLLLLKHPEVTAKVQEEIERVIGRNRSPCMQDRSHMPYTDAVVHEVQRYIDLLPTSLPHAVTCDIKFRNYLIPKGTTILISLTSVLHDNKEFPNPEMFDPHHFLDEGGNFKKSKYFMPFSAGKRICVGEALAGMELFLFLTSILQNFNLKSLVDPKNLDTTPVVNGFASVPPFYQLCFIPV

In assay [8] the target is Cytochrome P450 1A2 (Homo sapiens) (UniProt P05177). As to the kind of experiment: Cytochrome P450 Family 1 Subfamily A Member 2 (CYP1A2) small molecule antagonists: luciferase reporter qHTS assay (AID 1671199). Note: nearly all actives have a fitted effect of over 50% in size. Note: potency is the fitted concentration of half-maximal effect. Put shortly: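 Signal from luciferin formed by CYP1A2 from a proluciferin substrate is read as luminescence, expressed in relative luminescence units. Compounds sit with enzyme 10 min, NADPH-driven reaction runs 1 h, all at room temperature.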
Cytochrome P450 1A2 (Homo sapiens), sequence (P05177 whole entry, looked up): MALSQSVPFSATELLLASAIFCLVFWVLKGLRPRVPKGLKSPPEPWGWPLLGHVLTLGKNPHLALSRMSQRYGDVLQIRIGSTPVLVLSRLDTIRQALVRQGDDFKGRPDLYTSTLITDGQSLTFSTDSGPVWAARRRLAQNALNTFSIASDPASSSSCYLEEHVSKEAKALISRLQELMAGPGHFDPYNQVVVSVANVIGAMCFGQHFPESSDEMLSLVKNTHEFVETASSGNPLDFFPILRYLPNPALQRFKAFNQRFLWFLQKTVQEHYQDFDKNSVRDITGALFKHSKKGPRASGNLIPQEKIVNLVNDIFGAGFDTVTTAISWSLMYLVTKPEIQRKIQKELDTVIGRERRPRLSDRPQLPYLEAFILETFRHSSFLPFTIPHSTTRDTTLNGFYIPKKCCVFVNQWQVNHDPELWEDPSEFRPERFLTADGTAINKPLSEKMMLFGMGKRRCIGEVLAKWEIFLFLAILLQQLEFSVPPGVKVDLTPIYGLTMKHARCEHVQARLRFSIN

Assay [9] addresses Cytochrome P450 3A4 (Homo sapiens) (UniProt P08684). The assay can be described thus: Cytochrome P450 Family 3 Subfamily A Member 4 (CYP3A4) small molecule antagonists: luciferase reporter qHTS assay (AID 1671201). Note: nearly all actives have a fitted effect of over 50% in size. Note: potency is the fitted concentration of half-maximal effect. The gist of the method:
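qHTS, 1536-well. CYP3A4 + proluciferin substrate, cpd 10 min RT → NADPH regen 1 h RT → detection reagent 20 min → luminescence (RLU). Ketoconazole positive control.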

The target of assay [10] is Voltage-gated inwardly rectifying potassium channel KCNH2 (Homo sapiens) (UniProt Q12809). The assay can be described thus: Human Ether-a-go-go-Related Gene (hERG) channel small molecule antagonists: fluorescence cell-based qHTS assay (AID 1671200). The gist of the method: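 Fluorescence at 540 nm emission (480 nm excitation) was recorded kinetically for 2 min at 1-second intervals once the thallium-containing stimulus reached cells previously loaded with FluxOR II dye.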
Voltage-gated inwardly rectifying potassium channel KCNH2 (Homo sapiens), sequence (Q12809 whole entry, looked up): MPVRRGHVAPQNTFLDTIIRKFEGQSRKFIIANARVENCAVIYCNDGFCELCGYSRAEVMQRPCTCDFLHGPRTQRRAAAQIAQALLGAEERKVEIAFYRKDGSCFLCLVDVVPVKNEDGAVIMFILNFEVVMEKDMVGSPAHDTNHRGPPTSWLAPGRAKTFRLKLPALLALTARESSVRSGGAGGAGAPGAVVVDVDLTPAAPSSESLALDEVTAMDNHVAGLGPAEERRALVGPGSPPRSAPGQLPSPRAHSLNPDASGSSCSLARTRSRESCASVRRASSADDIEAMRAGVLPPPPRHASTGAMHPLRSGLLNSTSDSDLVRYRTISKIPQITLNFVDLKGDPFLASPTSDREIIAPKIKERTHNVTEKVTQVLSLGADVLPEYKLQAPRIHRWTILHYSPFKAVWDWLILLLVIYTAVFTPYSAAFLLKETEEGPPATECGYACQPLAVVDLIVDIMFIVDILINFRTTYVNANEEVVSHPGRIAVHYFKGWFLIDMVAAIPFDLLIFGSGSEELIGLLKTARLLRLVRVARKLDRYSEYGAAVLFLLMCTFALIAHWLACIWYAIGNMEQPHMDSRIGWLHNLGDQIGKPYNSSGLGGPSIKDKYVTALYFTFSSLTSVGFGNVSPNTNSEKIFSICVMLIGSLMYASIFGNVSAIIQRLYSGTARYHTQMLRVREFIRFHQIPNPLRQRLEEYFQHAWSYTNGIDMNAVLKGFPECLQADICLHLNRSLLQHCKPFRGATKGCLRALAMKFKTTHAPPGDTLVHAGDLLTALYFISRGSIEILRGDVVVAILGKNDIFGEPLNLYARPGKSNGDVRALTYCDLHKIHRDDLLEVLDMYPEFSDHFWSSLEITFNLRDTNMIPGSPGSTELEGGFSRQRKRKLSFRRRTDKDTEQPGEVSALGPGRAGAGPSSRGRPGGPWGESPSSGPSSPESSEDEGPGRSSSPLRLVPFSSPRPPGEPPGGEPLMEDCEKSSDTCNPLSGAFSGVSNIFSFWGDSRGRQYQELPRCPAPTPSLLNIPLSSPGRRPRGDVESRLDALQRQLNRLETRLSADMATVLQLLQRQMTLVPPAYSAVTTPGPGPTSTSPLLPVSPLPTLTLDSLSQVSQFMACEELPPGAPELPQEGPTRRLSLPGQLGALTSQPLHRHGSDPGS
(In general: The hERG channel carries a current that helps repolarise heart muscle cells.)

“And” between values parts separate entries of the source, which are not always exact repeats. Equal entries are not always repeated. Records with an inconclusive call do not appear. Where a structure was tested more than once in an assay, its records may differ in their call. The source made the active and inactive calls. Unless noted, calls come from the whole dose curve; as a rule, active = well fitted curve in the direction sought with a large enough effect in the repeat runs; inconclusive = weak or mixed curves; inactive = no such curve, though single readings can be large; an effect the other way counts as inactive or inconclusive.

The values below come from PubChem BioAssay (Tox21).

Cytochrome P450 2D6 (Homo sapiens), sequence (P10635 whole entry, looked up): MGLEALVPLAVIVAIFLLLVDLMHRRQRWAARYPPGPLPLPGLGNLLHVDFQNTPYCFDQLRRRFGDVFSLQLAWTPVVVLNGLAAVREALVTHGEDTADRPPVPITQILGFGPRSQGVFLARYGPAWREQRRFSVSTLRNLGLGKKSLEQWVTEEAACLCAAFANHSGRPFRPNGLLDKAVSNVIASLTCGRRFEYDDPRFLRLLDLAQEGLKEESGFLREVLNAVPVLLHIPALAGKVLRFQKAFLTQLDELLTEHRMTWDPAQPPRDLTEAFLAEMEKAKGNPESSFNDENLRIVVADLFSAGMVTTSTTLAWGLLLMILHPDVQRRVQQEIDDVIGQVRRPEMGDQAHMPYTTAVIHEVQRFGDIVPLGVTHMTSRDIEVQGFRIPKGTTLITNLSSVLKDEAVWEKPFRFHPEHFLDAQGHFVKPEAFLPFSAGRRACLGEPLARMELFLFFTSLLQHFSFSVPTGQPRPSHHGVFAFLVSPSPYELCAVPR
Acetylcholinesterase (Homo sapiens), sequence (P22303 whole entry, looked up): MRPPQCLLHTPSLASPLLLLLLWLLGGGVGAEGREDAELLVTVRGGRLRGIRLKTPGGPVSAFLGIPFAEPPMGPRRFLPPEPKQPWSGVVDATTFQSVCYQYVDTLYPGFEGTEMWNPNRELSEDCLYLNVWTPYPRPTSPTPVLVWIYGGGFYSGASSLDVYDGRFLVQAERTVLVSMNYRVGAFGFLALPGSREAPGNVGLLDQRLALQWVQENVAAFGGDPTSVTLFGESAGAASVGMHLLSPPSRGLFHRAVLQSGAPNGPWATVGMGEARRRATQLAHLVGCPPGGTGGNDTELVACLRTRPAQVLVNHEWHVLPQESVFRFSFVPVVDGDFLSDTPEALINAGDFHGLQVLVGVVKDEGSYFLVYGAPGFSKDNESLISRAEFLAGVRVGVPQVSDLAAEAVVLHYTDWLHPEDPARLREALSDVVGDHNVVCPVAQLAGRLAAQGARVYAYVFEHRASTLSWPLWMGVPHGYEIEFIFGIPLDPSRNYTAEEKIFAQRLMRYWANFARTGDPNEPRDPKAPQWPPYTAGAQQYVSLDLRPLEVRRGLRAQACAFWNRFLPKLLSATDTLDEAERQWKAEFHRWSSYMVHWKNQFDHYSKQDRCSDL
Cytochrome P450 2C19 (Homo sapiens), sequence (P33261 whole entry, looked up): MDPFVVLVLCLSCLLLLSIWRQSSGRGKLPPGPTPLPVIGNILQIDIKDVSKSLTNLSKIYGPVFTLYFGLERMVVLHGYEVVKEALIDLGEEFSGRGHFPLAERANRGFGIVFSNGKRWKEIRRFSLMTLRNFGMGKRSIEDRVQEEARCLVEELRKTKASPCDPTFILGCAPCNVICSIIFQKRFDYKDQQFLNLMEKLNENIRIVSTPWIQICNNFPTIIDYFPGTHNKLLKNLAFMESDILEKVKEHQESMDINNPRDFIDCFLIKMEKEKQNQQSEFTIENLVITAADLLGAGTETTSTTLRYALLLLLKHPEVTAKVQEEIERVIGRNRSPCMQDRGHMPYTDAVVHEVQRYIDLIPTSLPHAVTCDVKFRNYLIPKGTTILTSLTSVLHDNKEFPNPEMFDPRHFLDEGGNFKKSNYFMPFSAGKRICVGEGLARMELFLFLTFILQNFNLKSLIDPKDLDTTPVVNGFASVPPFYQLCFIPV
Cytochrome P450 3A4 (Homo sapiens), sequence (P08684 whole entry, looked up): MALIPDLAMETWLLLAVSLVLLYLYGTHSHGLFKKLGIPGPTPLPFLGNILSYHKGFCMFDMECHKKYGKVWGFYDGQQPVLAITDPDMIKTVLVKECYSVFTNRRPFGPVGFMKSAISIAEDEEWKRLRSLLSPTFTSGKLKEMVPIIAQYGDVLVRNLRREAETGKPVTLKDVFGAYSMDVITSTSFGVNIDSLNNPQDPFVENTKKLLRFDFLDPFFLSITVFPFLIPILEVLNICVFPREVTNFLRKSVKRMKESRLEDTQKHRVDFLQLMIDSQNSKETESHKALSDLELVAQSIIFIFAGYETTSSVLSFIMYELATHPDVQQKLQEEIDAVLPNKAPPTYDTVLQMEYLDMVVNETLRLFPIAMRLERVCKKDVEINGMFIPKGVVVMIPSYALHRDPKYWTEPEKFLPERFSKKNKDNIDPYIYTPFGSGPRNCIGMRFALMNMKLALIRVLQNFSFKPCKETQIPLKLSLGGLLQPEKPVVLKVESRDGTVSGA

For the molecule `Nc1cccnc1`, the Potency result in assay [1], in assay [2], in assay [3], in assay [4], in assay [5] and in assay [7] was “inactive” throughout. Moreover, the Potency result in assay [8] and in [9] was “inactive” throughout. Moreover, in assay [6], the Potency is 71 µM (active).
In the case of `CC(C)Oc1cc(-n2nc(C(C)(C)C)oc2=O)c(Cl)cc1Cl`, the Potency entry in assay [1], in assay [2], in [3], in assay [4], in [5] and in [9] was “inactive” each time. The Potency in [6] is 7 µM (active) and 3.99 µM (active); in assay [7], 27.9 µM (active) and 25.2 µM (active); in assay [8] it was 1.4 µM (active) and 2.83 µM (active).
Consider `CC(C)c1ccc(CO)cc1`, for which the Potency result in assay [1], in [2], in assay [3], in assay [4], in [5] and in assay [10] was “inactive” throughout. Besides, in [9], the Potency result is “inactive”. Moreover, in assay [7], the Potency was 39.9 µM (active).
Take `CCCCN(CC)c1c([N+](=O)[O-])cc(C(F)(F)F)cc1[N+](=O)[O-]`: the Potency result in assay [1], in assay [2], in [3], in assay [4], in assay [5] and in assay [9] was “inactive” throughout. The Potency in assay [6] is 72.1 µM (active) and 20 µM (active); in assay [7] it was 31.7 µM (active); in [8] it was 22.4 µM (active).
Consider `O=C(CCl)c1ccccc1`, for which the Potency result in [1], in assay [2], in [3], in assay [4], in assay [8] and in assay [9] was “inactive” each time. In addition, the Potency in assay [5] was 32.1 µM (active) and 31.7 µM (active); in [6], 57.2 µM (active); in assay [7] it was 40.5 µM (active) and inactive.
For `COP(=S)(OC)Oc1cc(Cl)c(Cl)cc1Cl`, the Potency entry in [2], in [3], in assay [4] and in [5] was “inactive” in each case. The Potency was 19.9 µM (active) and 7.76 µM (active) in assay [6]; 9.95 µM (active) and 7.76 µM (active) in [7]; 15.8 µM (active) and 11 µM (active) in assay [8].
Regarding `C[C@]12CCC(=O)C(O)=C1CC[C@@H]1[C@@H]2CC[C@]2(C)C(=O)CC[C@@H]12`, the Potency entry in [1], in assay [2], in assay [3], in assay [4], in [8] and in [10] was “inactive” each time. Besides, the Potency was 31.7 µM (active) in assay [5] and 20 µM (active) in [6].
As to `O=S(=O)(Oc1ccc(Cl)cc1)c1ccc(Cl)cc1`, the Potency result in assay [1], in assay [2], in assay [3], in assay [4] and in [9] was “inactive” throughout. Moreover, the Potency in [5] was 16.1 µM (active) and 28.3 µM (active); in [6] it was 114 nM (active) and 126 nM (active); in assay [7] it was 32.1 µM (active) and 25.2 µM (active); in [8], 2.87 µM (active) and 4.48 µM (active).
For the molecule `CCCCCc1cc(O)cc(O)c1`, the Potency entry in assay [2], in [3], in assay [4] and in [10] was “inactive” each time. For the same molecule, the Potency in assay [5] is 10.1 µM (active) and 31.7 µM (active); in assay [6], 3.57 µM (active) and 6.33 µM (active); in [7] it was 11.3 µM (active) and 31.7 µM (active); in [8] it was 17.9 µM (active) and 35.6 µM (active); in [9] it was 5.05 µM (active) and 22.4 µM (active).
With `CCCCC(CC)COC(=O)c1ccc(C(=O)OCC(CC)CCCC)c(C(=O)OCC(CC)CCCC)c1` (configuration not stated), the Potency entry in assay [2], in [3], in [4], in [5], in assay [6] and in assay [7] was “inactive” each time. The Potency entry in [8], in assay [10] and in [9] was “inactive” throughout.
Take `CCC(C)c1ccc(O)cc1` (configuration not stated): the Potency result in [1], in assay [2], in assay [3], in assay [4], in assay [5] and in assay [6] was “inactive” throughout. The Potency result in assay [9] is “inactive”. Further, the Potency in assay [8] was 35.9 µM (active) and 31.7 µM (active).
For `Cc1ccc2c(c1N)C(=O)c1ccccc1C2=O`, the Potency result in assay [2], in assay [3], in assay [4], in assay [10] and in assay [9] was “inactive” throughout. Further, the Potency in [5] is 702 nM (active) and 5.64 µM (active); in assay [6], 2.8 µM (active) and 5.03 µM (active); in assay [7], 2.22 µM (active) and 3.99 µM (active); in [8], 443 nM (active) and 633 nM (active).
For the molecule `c1ccc(NNc2ccccc2)cc1`, the Potency result in assay [2], in assay [3], in [4], in assay [5], in assay [6] and in [10] was “inactive” each time. In addition, the Potency result in [9] was “inactive”. Moreover, the Potency is 71.7 µM (active) and inactive in [7]; 32 µM (active) and 12.6 µM (active) in assay [8].
As to `NCc1cccnc1`, the Potency entry in assay [1], in [2], in assay [3], in [4], in assay [5] and in [7] was “inactive” in each case. Besides, the Potency entry in assay [8] and in [9] was “inactive” throughout. Besides, the Potency in assay [6] is 28.3 µM (active) and inactive.
On to `CCOC(=O)C(C)OC(=O)c1cc(Oc2ccc(C(F)(F)F)cc2Cl)ccc1[N+](=O)[O-]` (configuration not stated), for which the Potency result in assay [1], in assay [2], in assay [3], in [4], in assay [8] and in [9] was “inactive” throughout. Also, the Potency in [6] is 6.3 µM (active) and 6.33 µM (active); in [7], 7.06 µM (active) and 7.1 µM (active).
On to `CCOc1cc(Oc2ccc(C(F)(F)F)cc2Cl)ccc1[N+](=O)[O-]`, for which the Potency result in assay [1], in assay [2], in assay [3], in [4] and in assay [9] was “inactive” each time. Further, the Potency in assay [5] is 2.27 µM (active) and 5.64 µM (active); in assay [6], 5.7 µM (active) and 7.1 µM (active); in assay [7], 4.53 µM (active) and 6.33 µM (active); in assay [8], 20 µM (active).
Take `Nn1cnnc1`: the Potency entry in assay [1], in [2], in [3], in [4], in [5] and in assay [10] was “inactive” in each case. The Potency entry in assay [9] is “inactive”. Besides, the Potency in [6] is 19.3 µM (active) and 71 µM (active); in [7], 34.4 µM (active).
